The sample as a whole holds a higher share of hits than the screen did.
Pf Dd2 inh: blocks in vitro growth of P. falciparum Dd2 | P. falciparum Dd2 growth, SYBR Green, 72 h | hit rate 4.3% among 120,000 | AID 1347417 | Potency, µM (top dose mostly 28.9 µM), for inactives: at the top dose activity, negative = inhibition, actives largely listed as inhibitors; active means well fitted inhibition curve with a large enough effect;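 further: plate controls were DMSO vehicle for no effect and reference drug for full effect; nearly all actives have a fitted effect of over 65% in size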
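Infected erythrocytes (Dd2, 0.3% parasitemia, 2.5% hematocrit final) are added to compound in RPMI-1640/Albumax II medium, grown 72 h at 37C in low oxygen, then lysed with saponin/Triton-X containing SYBR Green and read by fluorescence.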
Starred values were filed as active, the others as inactive; i = inactive; [ ] = remark or other dose. Potency means the concentration at half of the fitted maximal effect.

SMILES | Pf Dd2 inh
Cc1ccc(NC(=O)c2ncn(-c3ccccc3)n2)cc1Cl | 9%
Cc1cc(S(=O)(=O)NCC(c2ccc(N(C)C)cc2)N2CCOCC2)ccc1F (stereo not given) | -27%
CCc1nn(-c2ccc(OC)cc2)c(Oc2ccccc2F)c1CCC(=O)NCCOC | i
CC(C)CNC(=O)N1C[C@@H]2CCCN3CCC[C@@H]([C@H]23)[C@H]1CCCC(=O)NCC1CC1 | -25%
O=C1Nc2ccccc2CC12CN(CC1CCNC1)C2 (stereo not given) | 19%[44.1 µM]
C=CCNC(=O)c1cnn2c1CN(C(=O)OC)CC2 | 8%[44.1 µM]
CCCc1nnc([C@H]2CCN(Cc3ccc(NC(C)=O)cc3)C2)o1 | i
Cc1ccc(-n2nc3c(N4CCC(C(=O)NCCc5ccccc5)CC4)nnc(C)c3c2C)cc1 | 6.3µM*
COc1ccccc1CCN1CCC(CN(C)C(=O)CCc2ccccc2Cl)CC1 | 8.9µM*
C#CCN(C)C(=O)[C@@H](C)C1CC[C@@]2(C)Cc3sc(NC)nc3[C@@H](C)[C@@H]2[C@H]1O (stereo not given in full) | i
Cc1ccccc1CN1C(=O)c2ccccc2Sc2ccc(C(=O)N3CCOCC3)cc21 | 31%
COC(=O)c1ccccc1NC(=O)Cn1cccc1-c1nc(-c2ccc(OC)c(F)c2)no1 | 16%
Cc1cc(C)c2c(N)c(C(=O)Nc3ccccc3C(F)(F)F)sc2n1 | 19%
CC1=C[C@@H](CNC(=O)CC2(CC(=O)O)CCCC2)[C@H](C(C)C)C[C@H]1Cc1nc2ccc(C)cc2[nH]1 | -12%
O=C(Cc1ccccc1)N1CC2CC(C1)[C@H]1CCCC(=O)N1C2 (stereo not given in full) | 0%
COc1cc(Cl)cc(CN2CCN(c3ncccc3C#N)CC2)c1OC | i
O=c1[nH]c(C2CCCN(CC3CC3)C2)nn1-c1ccccc1 (stereo not given) | i
O=C(NCc1ccc(F)cc1)c1nc(-c2ccc(Cl)nc2)c2cnccn12 | 7.9µM*
Cc1cccc(NC(=O)C2c3ccccc3C(=O)N(CC(C)C)C23CCCC3)n1 (stereo not given) | 3.5µM*
COc1ccc(F)cc1-c1ccccc1C=O | 16%[44.1 µM]
COCCNC(=O)c1ccc(OC2CCN(CCC(C)c3ccc(C)o3)CC2)c(Cl)c1 (stereo not given) | 4.5µM*
CNC(=O)[C@H]1C[C@H](Oc2ccccc2)CN1C(=O)Cc1ccccc1F | 12%
CCc1ccc(C2CC(C(=O)NC(C)c3ccccc3)CN(C(=O)c3ccoc3)C2)cc1 (stereo not given) | i
O=C1NCCCCCN(C(=O)NCc2ccc(F)cc2)[C@H]2CCCC[C@@H]12 | -13%
COc1ccc(-c2cc(N3CCC(NC(=O)c4ccc5cc[nH]c5c4)CC3)n[nH]2)cc1 | -12%
SMILES | Pf Dd2 inh
COc1cccc(CNC(=O)[C@@H]2C[C@@H](O)CN2C2CCN(C(=O)c3ccc(OC)cc3C)CC2)c1 | -11%
Cc1noc([C@@H](C)NS(C)(=O)=O)c1C(=O)O | -2%[44.1 µM]
CN1CC(=O)N(C2CCNCC2)Cc2c(NCC3CCCCC3)ncnc21 | -3%
Cn1ncc2c(C(=O)NCc3ccc(F)cc3)cc(-c3ccc([S+](C)(=O)[O-])cc3)nc21 | -16%
Cc1cccc(N2CCN(c3nc4ccccc4c4nnc(C)n34)CC2)c1C | 0.89µM*
CCOc1ccc(C(=O)NC2CCN(c3cnn(C)c(=O)c3)CC2)cc1 | -23%
O=C(NCCc1ccc(Cl)cc1)c1ccc2c(c1)N(Cc1ccccc1)CCS2 | 1%
O=C(N[C@@H]1CCN(C(=O)CCc2ccccc2F)C[C@H]1O)c1ccccn1 | -2%
Cc1ccccc1COC1CN(C(=O)C2CC(=O)N(C(C)(C)C)C2)C1 (stereo not given) | -2%
O=C(c1ccccc1)N1CCC2(CC1)CC(N(Cc1ccccc1)C1CC1)CCO2 (stereo not given) | i
O=C(NC1CCCCCC1)C1CCN(c2cn[nH]c(=O)c2)C1 (stereo not given) | -9%
CCNc1ccc(-c2nc(-c3ccccn3)no2)cc1[N+](=O)[O-] | -14%
COc1cc(C2c3c(-c4ccccc4O)n[nH]c3C(=O)N2CCO)ccc1OCC(C)C (stereo not given) | 10µM*
Cc1ncccc1C(=O)N1CC(Oc2ccc(-c3nc(-c4ccccc4)no3)cc2)C1 | -25%[5.79 µM]
COc1ccc(CNC(=O)C(N)c2c(C)n[nH]c2C)c(F)c1F (stereo not given) | -15%
Cc1ccccc1-c1nccn2c(C3CN(Cc4ccc(O)cc4)C3)ncc12 | 11µM*
Cc1cccc(Cn2c(CNC(=O)c3ccccc3)nc3ccccc32)c1 | -5%
CC(=O)c1ccc(N2CCN(S(=O)(=O)c3cc(-c4noc(C)n4)ccc3C)CC2)cc1 | 13%
c1ccc(CN2Cc3[nH]cnc3C[C@H]2c2nc(-c3ccccc3)no2)cc1 | 13µM*
O=C1CCC2(CNC(=O)c3ccco3)CCCC=C2N1 (stereo not given) | 50%
CCn1cc(S(=O)(=O)N(C)C2CCc3nn(C)c(=O)n3CC2)cn1 (stereo not given) | 28%
CCCn1cc(NC(=O)C[C@H]2NC(=O)c3ccccc3NC2=O)c(C)n1 | -11%
CC(C)CC(=O)N1C[C@@H](Oc2ccccc2)C[C@@H]1C(=O)N1CCOCC1 | -7%
Cc1cc(N2CCN(C)CC2)nc2ccc(NC(=O)Nc3ccc(Cl)cc3)cc12 | 11µM*
COc1ccc(NC(=O)Cn2c(-c3cnccn3)nc(C)c(C)c2=O)cc1 | -5%
SMILES | Pf Dd2 inh
COCc1noc([C@@H]2CC(F)(F)CN2C(=O)c2cccc(C#N)c2)n1 | 13%
O=C(NC1CCCC1)C1CCCN(c2nc(-c3ccccc3)nc3c2CCC3)C1 (stereo not given) | -25%
COCCCNC(=O)C1CCN(Cc2nc(-c3ccc(OC)c(OC)c3)oc2C)CC1 | 8%
Cc1cccc(NC(=O)Cn2c(=O)n(Cc3ccc(C(=O)NCc4ccc5c(c4)OCO5)cc3)c(=O)c3ccccc32)c1 | 4µM*
Cn1cc(CN2CCn3c(nnc3[C@@H]3C[C@@H](O)CN3Cc3cccnc3)C2)c2ccccc21 | -26%
CCN(CC)Cc1ccc2c(c1)CN(C(=O)COc1ccc(C)cc1)CCO2 | 2.8µM*
Cc1ccc(-c2nccc(N3CCC(O)C3)n2)c(C)c1 (stereo not given) | -9%
CCCCn1c(CN(C)C(C)c2ccccc2OC)cnc1S(=O)(=O)CC (stereo not given) | 8.9µM*
CCNC(=O)N1CCC(Oc2ccccc2-c2nc(-c3cnccn3)no2)C1 (stereo not given) | -20%
CCOC(=O)C[C@@H]1C[C@@H](C(C)C)[C@H](CNC(=O)c2ccc(F)cc2)C=C1C | 11µM*
CSc1ccccc1C(=O)N1CCOC(Cc2cccc(F)c2)C1 (stereo not given) | -8%
N#CC1CCN(C(=O)c2nc(-c3cccc(C(F)(F)F)c3)c3ccccn23)CC1 | i
